Structures are written as SMILES. Counter-ions that a name gives are not always drawn. In all, about 2,100 compounds went through this assay and about 180 (8.6%) showed an effect of 50% or more. What follows is part of a selection rich in strong results, with near analogues and random picks from the rest.

The subject of this assay is MOLM1 and UCSD/AML1 (averaged). The assay is described as follows: cell viability relative to DMSO control (POC); higher = less growth inhibition. The note with it: 1 µM; 72 h. Here is the method: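 Primary viability screen in the 3q26 EVI1-high AML cell lines MOLM1 and UCSD/AML1 (1.5e3 cells/well, 384-well), compounds at 1 uM for 72 h. ATP CellTiter-Glo read-out given as percent of viable cells over DMSO control (POC), averaged over duplicates. DMSO was the negative control and 5 uM etoposide the positive control. This mapping covers the MicroSource Spectrum and Selleck anticancer libraries (drug names).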
For the molecule `CC(C)C[C@H](N)C(=O)N[C@@H](C)C(=O)O`, the cell viability worked out at 98.2%.
In the case of `CC(=O)OC(C)(C)[C@@H]1Cc2cc3ccc(=O)oc3cc2O1`, the cell viability is 100%.
As for `CCNC(=O)c1noc(-c2cc(C(C)C)c(O)cc2O)c1-c1ccc(CN2CCOCC2)cc1` [Luminespib (AUY-922, NVP-AUY922)], the cell viability was found to be 2.13%.
The figure for `O=C(O)[C@H](O)[C@@](O)(Cc1ccc(O)cc1)C(=O)O` is 92.1%; for `C/C=C(\C)C(=O)O[C@@H]1c2c(ccc3ccc(=O)oc23)OC(C)(C)[C@@H]1OC(C)=O` it is 101%.
As for `c1ccc2c(CCNc3ccc(Nc4ccncc4)cc3)c[nH]c2c1`, the cell viability turned out to be 43.4%.
Consider `OCc1c[nH]c2ccccc12`, for which the cell viability was found to be 87.2%.
The figure for `N[C@@H](Cc1c[nH]c2ccccc12)C(=O)O` is 89.5%; for `Cc1cc(O)c(C=O)c(O)c1C(=O)O` it is 121%; for `CC(=O)Oc1ccc2c(c1C(C)C)CCC1C(C)(C)CCC[C@]21C` (some centres undefined) it is 91.9%.
As for `CC1(C)CC23C(=O)CCC(O)C2(C)CCC13` (centres undefined), the cell viability came out at 96.7%.
Next, `CN1CCC(c2c(O)cc(O)c3c(=O)cc(-c4ccccc4Cl)oc23)C(O)C1` (centres undefined) [Flavopiridol (Alvocidib) HCl]: 1.36%; `CC(C)CCC[C@@H](C)[C@H]1CC[C@H]2[C@@H]3C(=O)C=C4C[C@@H](O)CC[C@]4(C)[C@H]3CC[C@]12C`: 95.7%.
`CCN(CC)CCCCNc1ncc2cc(-c3cc(OC)cc(OC)c3)c(NC(=O)NC(C)(C)C)nc2n1`: the cell viability worked out at 36.8%.
The figure for `CCN(CC)CCNC(=O)COc1ccc(OC)cc1` is 97.5%; for `Nc1nc(Nc2ccc(S(N)(=O)=O)cc2)nn1C(=O)c1c(F)cccc1F` it is 53.8%; for `Cn1c(=O)c(F)c(Nc2ccc(I)cc2F)c2c(=O)n(C[C@@H](O)CO)cnc21` it is 24.8%.
With `CC(O)Cn1cnc2c1c(=O)n(C)c(=O)n2C` (centres undefined), the cell viability amounted to 94.4%.
As for `Cn1c(=O)c2c(ncn2CC(O)CO)n(C)c1=O` (centres undefined), the cell viability is 103%.
For the molecule `CC(C)c1cccc(=O)c(O)c1`, the cell viability stood at 93.6%.
Next, `COc1cc2ccc(=O)oc2c(O)c1O`: 88.3%; `CC1(O)CC2C(CC1O)C2(C)C` (centres undefined): 87.5%; `COc1cc(-c2coc3cc(OCc4ccccc4)c(OC)c(O)c3c2=O)cc(O)c1OC`: 95.2%.
Next, `NC(Cn1ccc(=O)c(O)c1)C(=O)O` (centres undefined): 92.7%.
On to `CC(=O)O[C@@H]1C[C@H]2C(C)(C)[C@@H](O)CC[C@]2(C)[C@H]2CC[C@@]3(C)[C@H](c4ccoc4)OC(=O)[C@H]4O[C@]43[C@@]21C` [beta-DIHYDROGEDUNOL], for which the cell viability was found to be 90.3%.
As for `CC(=O)N[C@@H](Cc1c[nH]c2ccccc12)C(=O)O`, the cell viability came out at 106%.
The figure for `CC(C)C[C@@H](NC(=O)[C@H](C)NC(=O)CNC(=O)[C@@H](NC=O)C(C)C)C(=O)N[C@@H](C)C(=O)N[C@@H](C(=O)N[C@H](C(=O)N[C@H](C(=O)N[C@@H](Cc1c[nH]c2ccccc12)C(=O)N[C@H](CC(C)C)C(=O)N[C@@H](Cc1c[nH]c2ccccc12)C(=O)N[C@H](CC(C)C)C(=O)N[C@@H](Cc1c[nH]c2ccccc12)C(=O)N[C@H](CC(C)C)C(=O)N[C@@H](Cc1c[nH]c2ccccc12)C(=O)NCCO)C(C)C)C(C)C)C(C)C` is 5.86%; for `CC(=O)N[C@@H](Cc1c[nH]c2ccccc12)C(N)=O` it is 101%.
As to `CC1(C)CC2C1CCC1(C)OC1CCC2(C)O` (centres undefined), the cell viability came out at 95.8%.
Regarding `Cc1cc(O)c(C)c(O)c1C(=O)O`, the cell viability was determined as 97.3%.
For the molecule `O=C(NC1CCNCC1)c1n[nH]cc1NC(=O)c1c(Cl)cccc1Cl`, the cell viability amounted to 13.3%.
On to `NC1=NCCN1CC(=O)O`, for which the cell viability was found to be 95.6%.
In the case of `CC(C)(C)Cn1c(N)nc2ccc(-c3[nH]c(C(C)(C)C)nc3-c3ccc(F)cc3)nc21`, the cell viability was determined as 91%.
For the molecule `C[C@@H](Oc1cc(-c2cnn(C3CCNCC3)c2)cnc1N)c1c(Cl)ccc(F)c1Cl`, the cell viability turned out to be 21.4%.
The figure for `NC(=O)Nc1sc(-c2ccc(F)cc2)cc1C(N)=O` is 42.3%; for `OC[C@H]1O[C@@H](O[C@H]2[C@H](O)[C@@H](O)[C@@H](O)O[C@@H]2CO)[C@H](O)[C@@H](O)[C@@H]1O` it is 105%; for `CCC(=O)OC1[C@@H]2CC3=C4CC(=O)O[C@@H](c5ccoc5)[C@]4(C)CCC3[C@@](C)(C2=O)[C@@H](CC(=O)OC)C1(C)C` (some centres undefined) it is 88.5%.
`COc1ccc(-c2coc3c(OC)c(OC)cc(O)c3c2=O)cc1`: the cell viability amounted to 101%.
On to `C#CCCCCCCCCCCCC(O)CC(O)COC(C)=O` (centres undefined), for which the cell viability was determined as 88.5%.
Turning to `C[C@]12CC[C@@H]3c4ccc(O)cc4CC[C@H]3[C@@H]1CC[C@@H]2O` [Estradiol], the cell viability was found to be 96.7%.
For the molecule `COc1cc2c(cc1O)CC[C@@H]1[C@@H]2CC[C@]2(C)[C@@H](O)CC[C@@H]12` [2-Methoxyestradiol], the cell viability was determined as 13.7%.
For `COc1ccc2c(c1)CC[C@@H]1[C@@H]2CC[C@]2(C)[C@@H](O)CC[C@@H]12`, the cell viability was 96.8%.
The figure for `C[C@]12CC[C@@H]3c4ccc(O)cc4CC[C@H]3[C@@H]1CC[C@@H]2O` is 91.5%; for `CC[C@H](/C=C/[C@@H](C)[C@H]1CC[C@H]2[C@@H]3CCC4=CC(=O)CC[C@]4(C)[C@H]3CC[C@]12C)C(C)C` it is 108%; for `CC(=O)CCCCn1c(=O)c2c(ncn2C)n(C)c1=O` it is 104%.
Turning to `COc1c(O)cc2oc3cc(O)c(CC=C(C)C)c(O)c3c(=O)c2c1CC=C(C)C` [alpha-MANGOSTIN], the cell viability turned out to be 95.2%.
For the molecule `COc1cc(C(C)=O)cc(OC)c1O`, the cell viability is 105%.
For the molecule `COC(=O)C[C@H]1C(C)(C)C(=O)[C@@H]2CC3C4=CC(=O)O[C@@H](c5ccoc5)[C@]4(C)CC[C@@H]3[C@@]1(C)C2=O` (some centres undefined), the cell viability amounted to 98.6%.
Regarding `CCCCOc1ccc(OCCCN2CCOCC2)cc1`, the cell viability came to 97.5%.
As for `O=C(Cc1ccc(-c2ccc(OCCN3CCOCC3)cc2)cn1)NCc1ccccc1`, the cell viability was determined as 8.82%.
As to `O=C(c1ccc(OCCN2CCCCC2)cc1)c1c(-c2ccc(O)cc2)sc2cc(O)ccc12`, the cell viability turned out to be 83.3%.
As for `O=C(c1ccc(OCCN2CCCCC2)cc1)c1c(-c2ccc(O)cc2)sc2cc(O)ccc12` [Evista (Raloxifene Hydrochloride)], the cell viability is 95.1%.
For `COC(=O)C(Cc1ccccc1)NC(=O)/C(=C1/OC(=O)C(c2ccccc2)=C1O)c1ccccc1` (centres undefined), the cell viability is 105%.
As for `CC1(C)CC[C@]2(C(=O)O)CC[C@]3(C)C(=CCC4[C@@]5(C)CC[C@@H](O)C(C)(C)C5CC[C@]43C)C2C1` (some centres undefined), the cell viability is 102%.
On to `COc1ccc(-c2coc3cc(O)ccc3c2=O)c(O)c1O`, for which the cell viability amounted to 99.7%.
Next, `CC(=O)O[C@H]1CC[C@]2(C)[C@H]3CC[C@@]4(C)[C@H](c5ccoc5)OC(=O)[C@H]5O[C@]54[C@]3(C)[C@H](OC(C)=O)C[C@H]2C1(C)C` [3beta-ACETOXYDEOXODIHYDROGEDUNIN]: 91.2%; `COc1ccc2oc(-c3ccccc3)c(OC)c(=O)c2c1`: 98.7%.
Next, `COc1ccc(-c2cc(=O)c3c(OC)c(OC)c(OC)cc3o2)cc1OC`: 105%; `COc1ccc([C@@H]2CC(=O)c3c(O)cc(O[C@@H]4O[C@H](CO[C@@H]5O[C@@H](C)[C@H](O)[C@@H](O)[C@H]5O)[C@@H](O)[C@H](O)[C@H]4O)cc3O2)cc1O`: 92.8%.
On to `c1ccc(-c2nn3c(c2-c2ccnc4cc(OCCN5CCOCC5)ccc24)CCC3)nc1`, for which the cell viability was 94.6%.
`CC12CCC3C(CC3(C)C)C(C)(CCC1=O)O2` (centres undefined): the cell viability was determined as 103%.
As for `C=CCSCC(N)C(=O)O` (centres undefined), the cell viability was 121%.
The figure for `CCCCc1nc2cc(/C=C/C(=O)NO)ccc2n1CCN(CC)CC` [SB939 (Pracinostat)] is 1.57%.
The figure for `CC1=CC(=O)CC(C)(C)C1(O)/C=C/C(C)=C\C(=O)O` (mixture of isomers) [ABSCISIC ACID (cis,trans; +/-)] is 102%.
Regarding `O=Cc1ccccc1O[C@@H]1O[C@H](CO)[C@@H](O)[C@H](O)[C@H]1O`, the cell viability is 102%.
On to `C[C@H](NC(=O)Cc1cc(F)cc(F)c1)C(=O)N[C@H](C(=O)OC(C)(C)C)c1ccccc1`, for which the cell viability turned out to be 76.1%.
`COc1cc(OC)c2c(OC)c(-c3ccc4c(c3)OCO4)c(=O)oc2c1`: the cell viability was found to be 101%.
The figure for `COc1cc(OC)c2c(c1)OC(c1ccccc1)CC2=O` (centres undefined) is 105%; for `COc1cc2c3cc1Oc1cc(ccc1O)C[C@@H]1c4c(cc(OC)c(O)c4Oc4ccc(cc4)C[C@@H]3N(C)CC2)CC[N+]1(C)C` it is 100%.
As for `NC(=O)Nc1cc(-c2cccc(F)c2)sc1C(=O)N[C@H]1CCCNC1`, the cell viability was 5.84%.
With `CC(=O)O[C@H]1C[C@@H](OC(C)=O)C(C)(C)C2CC(=O)[C@]3(C)C(CC[C@@]4(C)[C@H](C(=O)O)OC(=O)C5OC543)[C@]21C` (some centres undefined), the cell viability amounted to 89.8%.
Regarding `CC(=O)O[C@H]1C[C@@H](OC(C)=O)C(C)(C)[C@@H]2C[C@@H](OC(C)=O)[C@@]3(C)C4=CC(=O)O[C@@H](c5ccoc5)[C@]4(C)CC[C@@H]3[C@@]12C`, the cell viability came to 94.5%.
In the case of `COC1=CC(=O)C(O)=C/C1=C\C=C\c1ccccc1`, the cell viability was 95%.
Next, `Cc1cc(O)cc(O)c1C(=O)O`: 115%; `NCCC(=O)N[C@@H](Cc1c[nH]cn1)C(=O)O`: 89.7%; `O=C(O)C1CC([C@@H]2CCCCN2)CN2CCCCC12` (some centres undefined): 101%.
As to `CC(C)n1nc(-c2ccc3oc(N)nc3c2)c2c(N)ncnc21`, the cell viability was 21.6%.
The figure for `CCN1CCN(Cc2ccc(-c3cc4c(N[C@H](C)c5ccccc5)ncnc4[nH]3)cc2)CC1` is 53.4%; for `COC(=O)c1c(C)c2c(c(C)c1O)OC(=O)c1c(C)c(Cl)c(O)c(Cl)c1O2` it is 108%; for `O=C(Cc1cccs1)N[C@@H]1C(=O)N2C(C(=O)[O-])=C(C[n+]3ccccc3)CS[C@H]12` it is 96.4%.
`COC1=CC(=O)C(C(=O)c2ccccc2)=CC1=O`: the cell viability was determined as 103%.
In the case of `C[C@]1(c2nc3c(C(N)=O)cccc3[nH]2)CCCN1` [ABT-888 (Veliparib)], the cell viability is 101%.
On to `Cc1ccc(NC(=O)c2cccc(C(C)(C)C#N)c2)cc1Nc1ccc2ncn(C)c(=O)c2c1`, for which the cell viability is 42.7%.
For the molecule `Cc1ccc(C(=O)Nc2ccc(S(=O)(=O)O)c3cc(S(=O)(=O)O)cc(S(=O)(=O)O)c23)cc1NC(=O)c1cccc(NC(=O)Nc2cccc(C(=O)Nc3cc(C(=O)Nc4ccc(S(=O)(=O)O)c5cc(S(=O)(=O)O)cc(S(=O)(=O)O)c45)ccc3C)c2)c1`, the cell viability came to 111%.

As usually defined, the cell viability is a read-out of living cells in per cent, often relative to untreated cells.

These data come from the supplement of paper PMC11150407.
